Compound activity (PubChem BioAssay)
TNF death inh: inhibitors of TNF-alpha triggered necroptosis, primary screen, cell-based, Jurkat FADD-/-, single concentration | Jurkat FADD-/- TNF necroptosis rescue, ATP luminescence, 24 h; 0 = TNF only, 100 = no-TNF cells | 220,000 tested, 0.068% active | activation (protection from cell death), % at 10 µM;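 active = activation, meaning protection from cell death, of at least 50% relative to plate controls; inactive = activation below 50%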;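 note: necroptosis triggered by 40 ng/mL TNF-alpha added together with compound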
L929 necroptosis: inhibitors of zVAD-triggered necroptosis, primary screen, L929 cells; viability rescue, % at 10 µM; 220,000 tested, 0.38% active; L929 zVAD necroptosis rescue, ATP luminescence, 24 h; with zVAD 60 µM;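 active = activation, scaled between plate controls, above about 75%, limit read from the data; inactive = activation under that limit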;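 note: 0% = zVAD with DMSO and 100% = DMSO alone without zVAD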
HSF1 activator: HSF-1 activators, primary screen, NIH3T3-HGL cells, MG132 stress, luminescence, single point. NIH3T3-HGL HSF-1 luciferase reporter, 8 h; 100% = twice DMSO control signal. activation, % at 9 µM. 300,000 tested, 1.7% active. AID 504408, 2011;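 active = mean replicate activation of at least 50% with a set share of replicates each reaching 50%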;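 note: 0% = median of the neutral control wells and 100% = twice that signal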
Hsp70 activator: Hsp70 transcriptional activators, primary screen, cell-based, HeLa, Hsp70 promoter luciferase, luminescence, 10 µM; AID 1203, 2008; activation, % at 10 µM; 200,000 tested, 0.04% active; HeLa Hsp70 promoter luciferase reporter; scaled: vehicle 0, proteasome-inhibitor control 100%;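 active = activation above the mean across all tested compounds plus 3 SD, cutoff set per campaign, cut at about 5.5% in these data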;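 note: 100% = MG132 at 30 µM as the positive control and 0% = DMSO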
Numbers without * were called inactive; nt = no result given. A selection: hits, their analogues and other compounds. The true share with any hit is near 1.9%.

SMILES | TNF death inh | L929 necroptosis | HSF1 activator | Hsp70 activator
Cc1nc2c(-c3ccc(F)cc3)cnn2c2c1CCC2 | 0.1 | 69.7 | 51.8* | -0.4
Cc1ccc(-n2ncc(Cl)c2C(=O)NC2CC2)cc1 | 1.1 | -1.0 | 53.9* | 0.7
Cc1cc(C)c2[nH]c(=O)c(CN(CC3CCCO3)C(=S)NCc3ccco3)cc2c1 (centres undefined) | 1.0 | 1.6 | 62.3* | -0.3
Cc1ccccc1-c1cccc([C@@H]2C[C@H]3CN(Cc4cccnc4)C(=O)[C@]34CCCN24)c1 | -1.2 | -0.3 | 12.7 | -0.1
CCOC(=O)COc1ccc(/C=C2/SC(=Nc3ccccc3)N(Cc3cccnc3)C2=O)cc1OC | -3.8 | 0.5 | 63.7* | -0.5
COc1ccc(NC(=O)C(Cl)=C(Cl)Cl)cn1 | 1.0 | -1.2 | -14.5 | -0.2
COC(=O)C1C(=O)c2c([nH]c(C(=O)OC3CCCCC3)c2C)CC1C (centres undefined) | 1.8 | 24.7 | 68.3* | -0.1
Cc1c(N=C2SCC(=O)N2/N=C\c2ccc(Br)cc2)c(=O)n(-c2ccccc2)n1C | -1.1 | -0.7 | 66.7* | -0.3
Cc1ccc(N2CC(C(=O)Nc3c4c(nn3C(C)(C)C)CS(=O)(=O)C4)CC2=O)cc1 (centres undefined) | nt | nt | -3.6 | nt
Cc1ccc(OCc2ccc(Br)cc2)c([N+](=O)[O-])n1 | 0.1 | 0.9 | 77.3* | 1.2
COc1ccc(-c2cc(-c3ccccc3)c(C#N)c(S(C)=O)n2)cc1 (centres undefined) | -13.0 | 22.6 | 145.6* | -0.1
Cc1ccc(N2Cc3ccccc3OC(C)C2=O)cc1 (centres undefined) | -0.9 | -0.1 | 54.6* | -0.1
O=C(CCN1C(=O)c2ccccc2S1(=O)=O)NCc1ccccc1 | nt | nt | -3.7 | nt
O=C(NCC1COc2ccccc2O1)c1ccc(NC(=O)c2ccco2)cc1 (centres undefined) | -1.0 | 1.5 | 9.7 | -0.2
Cc1ccc(C(=O)Cn2c(C(=O)/C=C/c3ccccc3)nc3ccccc32)cc1 | -3.4 | -0.1 | 185.7* | -0.2
CCC(C)(C)NC(=O)c1ccc2c(c1)N(CC(=O)NC1CCCC1)C(=O)C(C)(C)O2 | nt | nt | -20.0 | nt
O=C(O)COc1ccc(/C=N/n2c(COc3ccccc3)nc3ccccc3c2=O)cc1 | 1.7 | 1.0 | -1.3 | -0.3
Cc1ccc(OCc2nnc(SCC(=O)Nc3cccc4ccccc34)n2-c2ccccc2)cc1 | -2.0 | 0.0 | 73.4* | -0.5
O=C(c1ccc(-c2ccc(Cl)cc2Cl)o1)N1CCOCC1 | -1.2 | 1.8 | 59.9* | -0.1
CCN(CC)Cc1c(O)ccc2c1O/C(=C\C=C\c1ccccc1)C2=O | -21.3 | 2.7 | 116.2* | nt
CC(=O)NC1C(=O)N=C(SC(C)C(=O)Nc2cccc(Cl)c2)NC1=O (centres undefined) | -0.6 | 1.9 | 9.4 | -0.1
O=c1[nH]c(COc2ccc(Cl)cc2Cl)nc2ccccc12 | nt | nt | 84.8* | nt
CCOc1ccc2nc(COC(=O)c3cccc([N+](=O)[O-])c3)c(C(C)=O)[n+]([O-])c2c1 | 1.2 | 0.4 | 68.8* | nt
COc1cccc(N=c2oc3ccccc3cc2-c2nc3ccccc3[nH]2)c1 | -3.4 | -0.8 | 71.0* | 0.2
Cc1ccc(Nc2ncc3c(n2)CC(C)CC3=O)c(C)c1 (centres undefined) | 2.2 | 1.2 | 59.4* | nt
SMILES | TNF death inh | L929 necroptosis | HSF1 activator | Hsp70 activator
COc1cccc(N=c2oc3ccc(OC)cc3cc2-c2nc3ccccc3[nH]2)c1 | -0.3 | -1.2 | 53.8* | 0.3
O=S(=O)(Nc1ccc(O)c2ccccc12)c1ccc(F)cc1 | nt | nt | 6.4 | nt
CCOC(=O)CNC(=O)Cn1cnc2c(nnn2-c2ccc(F)cc2)c1=O | -2.1 | 0.5 | -7.9 | -0.1
CCOC(=O)C(CC)n1cnc2c(nnn2-c2ccc(F)cc2)c1=O (centres undefined) | nt | nt | -7.6 | nt
COc1ccc(OC)c(/C=N/Nc2nncn2/N=C/c2cc(OC)ccc2OC)c1 | -4.4 | 0.9 | 81.2* | -0.3
CCN(Cc1ccncc1)C(=O)c1ccco1 | nt | nt | -4.3 | nt
CCOC(=O)c1ccc(NC(=O)CCn2nnc3ccccc32)cc1 | -1.2 | 0.0 | -1.0 | 0.1
Cc1ccc(-c2nc3ccccn3c2NCc2ccc3c(c2)OCO3)cc1 | -1.4 | 0.7 | 33.5 | -0.1
O=C(COc1ccc(Cl)cc1)Nc1cccc(-c2ccc(N3CCOCC3)nn2)c1 | nt | nt | 55.3* | nt
c1ccc(CNc2ncnc3scc(-c4cccs4)c23)nc1 | -5.6 | 55.2 | -14.1 | -0.2
O=C1/C(=C/c2ccccn2)COc2ccccc21 | -6.5 | 1.0 | 24.5 | 0.1
c1coc(-c2nc3nc4ccccc4nc3n2CC2CCCO2)c1 (centres undefined) | -3.8 | -0.3 | 56.1* | -0.3
Clc1ccc(/C=N/Nc2nnc(Cl)c3ccccc23)cc1 | -0.5 | 1.7 | 120.8* | -0.5
CC1(C)CC(=O)C=C(NCc2ccccc2)C1 | 3.0 | 0.1 | 7.8 | -0.2
CCCc1cc(C(=O)Nc2cc(C)ccc2O)no1 | nt | nt | 119.6* | nt
O=c1[nH]c2ccccc2cc1CN(Cc1cccnc1)S(=O)(=O)c1ccc([N+](=O)[O-])cc1 | nt | nt | 62.5* | nt
Cc1ccccc1C(=O)N1N=C(c2ccc(NS(C)(=O)=O)cc2)CC1c1cccs1 (centres undefined) | nt | nt | -6.8 | nt
Cc1ccc(O)c(C(=O)c2cnc3c(c2)CN(CCC(C)C)C(=O)N3)c1 | 0.3 | 0.5 | 120.1* | -0.5
Cc1cccc(-n2cc(-c3ccc([N+](=O)[O-])cc3)[nH]c2=S)c1 | -0.6 | 0.1 | 71.4* | -0.3
S=C(Nc1ccccc1)N1N=CCC1c1ccccc1 (centres undefined) | 90.7* | 3.0 | 8.0 | 0.0
C=CCN=C1CCCc2c1[nH]c1ccc(C)cc21 | -2.2 | 30.8 | 10.9 | -0.3
N#C/C(=C\c1ccc([N+](=O)[O-])cc1)c1ccccn1 | -3.0 | -1.1 | 73.3* | 0.1
CC(C)OP(=O)(OC(C)C)/C(C=O)=N\Nc1ccc([N+](=O)[O-])cc1 | 0.0 | -0.9 | -9.0 | nt
O=S(=O)(Nc1cc(Sc2cccc3cccnc23)c(O)c2ccccc12)c1ccccc1 | -12.2 | 41.0 | 203.6* | -0.1
O=S1(=O)CCS(=O)(=O)C1c1ccccc1 | nt | nt | -1.0 | nt
SMILES | TNF death inh | L929 necroptosis | HSF1 activator | Hsp70 activator
O=C(NC(=S)NC1CCCCC1)c1ccc(F)cc1 | nt | nt | 20.8 | nt
NC(=O)c1ccccc1N/C=C/C(=O)c1ccc(F)cc1 | -7.0 | -0.4 | 40.7 | -0.1
O=C(Nc1cccc2ccccc12)N1CCN(c2ccccc2)CC1 | 0.2 | 0.2 | nt | -0.3
Brc1ccc(CSc2nnc(-c3ccco3)o2)cc1 | 24.8 | -0.7 | 55.6* | -0.4
CC1(C)C(=O)NCCN1C(=O)CC1C(=O)NCCN1Cc1cccc(C(F)(F)F)c1 (centres undefined) | nt | nt | -5.2 | nt
Cc1cccc(N(CC(=O)NCc2ccc(F)cc2)C(=O)c2csnn2)c1C | 0.7 | -0.2 | 52.2* | 0.1
C=CCNCCOCCSc1ccc(Cl)cc1 | -0.8 | -0.1 | 51.7* | -0.1
CCc1ccc(/C(C)=N/NS(=O)(=O)c2ccc(OC)cc2)s1 | nt | nt | 22.3 | nt
Cc1ccc(C(=O)Nc2cccc(C(F)(F)F)c2)cc1NC(=O)c1cnnc2ccccc12 | 1.5 | 72.2 | -38.0 | nt
CC(=O)OC(C(=O)NC1CCCCC1)c1ccc(C)cc1 (centres undefined) | 29.4 | -0.1 | -0.6 | -0.2
